Results on one compound are retold here after ChEMBL document CHEMBL1961873, “Compounds: GSK PKIS; Assays: Nanosyn kinase panel” (2012).

In test [1] the target is Sphingosine kinase 1 (Homo sapiens) (UniProt Q9NYA1). The conditions noted are these: at 1 µM.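 Further: mean SPHK1 inhibition value reported from the GSK PKIS kinase panel screen.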
The target of test [2] is T1, Sphingosine kinase 2 (Homo sapiens) (UniProt Q9NRA0).
T1 sequence (whole entry): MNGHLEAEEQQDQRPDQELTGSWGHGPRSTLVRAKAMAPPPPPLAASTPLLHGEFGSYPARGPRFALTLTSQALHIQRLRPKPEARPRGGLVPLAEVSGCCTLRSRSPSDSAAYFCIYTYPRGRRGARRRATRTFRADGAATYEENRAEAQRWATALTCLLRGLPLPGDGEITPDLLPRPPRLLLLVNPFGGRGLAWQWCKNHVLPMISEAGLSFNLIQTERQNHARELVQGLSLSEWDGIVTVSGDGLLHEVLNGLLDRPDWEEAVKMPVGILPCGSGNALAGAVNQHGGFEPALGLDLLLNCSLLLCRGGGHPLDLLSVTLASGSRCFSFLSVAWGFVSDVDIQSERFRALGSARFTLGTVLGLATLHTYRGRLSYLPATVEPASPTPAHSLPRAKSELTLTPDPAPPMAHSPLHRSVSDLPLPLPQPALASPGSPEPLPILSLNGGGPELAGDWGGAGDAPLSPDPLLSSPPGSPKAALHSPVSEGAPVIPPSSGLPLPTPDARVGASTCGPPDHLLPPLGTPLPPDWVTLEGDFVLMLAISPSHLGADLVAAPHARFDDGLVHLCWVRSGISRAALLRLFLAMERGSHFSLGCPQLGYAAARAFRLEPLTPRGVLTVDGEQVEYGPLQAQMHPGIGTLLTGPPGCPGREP
Particulars: at 0.1 µM.

The target of test [3] is T1, Sphingosine kinase 2 (Homo sapiens). The conditions noted are these: at 1 µM.
For test [4], the target named is Casein kinase II subunit alpha (Homo sapiens) (UniProt P68400). Particulars: at 0.1 µM.
Test [5] has the same target. Particulars: at 1 µM.
For test [6], the target named is T2, Inhibitor of nuclear factor kappa-B kinase subunit alpha (Homo sapiens) (UniProt O15111).
T2 sequence (whole entry): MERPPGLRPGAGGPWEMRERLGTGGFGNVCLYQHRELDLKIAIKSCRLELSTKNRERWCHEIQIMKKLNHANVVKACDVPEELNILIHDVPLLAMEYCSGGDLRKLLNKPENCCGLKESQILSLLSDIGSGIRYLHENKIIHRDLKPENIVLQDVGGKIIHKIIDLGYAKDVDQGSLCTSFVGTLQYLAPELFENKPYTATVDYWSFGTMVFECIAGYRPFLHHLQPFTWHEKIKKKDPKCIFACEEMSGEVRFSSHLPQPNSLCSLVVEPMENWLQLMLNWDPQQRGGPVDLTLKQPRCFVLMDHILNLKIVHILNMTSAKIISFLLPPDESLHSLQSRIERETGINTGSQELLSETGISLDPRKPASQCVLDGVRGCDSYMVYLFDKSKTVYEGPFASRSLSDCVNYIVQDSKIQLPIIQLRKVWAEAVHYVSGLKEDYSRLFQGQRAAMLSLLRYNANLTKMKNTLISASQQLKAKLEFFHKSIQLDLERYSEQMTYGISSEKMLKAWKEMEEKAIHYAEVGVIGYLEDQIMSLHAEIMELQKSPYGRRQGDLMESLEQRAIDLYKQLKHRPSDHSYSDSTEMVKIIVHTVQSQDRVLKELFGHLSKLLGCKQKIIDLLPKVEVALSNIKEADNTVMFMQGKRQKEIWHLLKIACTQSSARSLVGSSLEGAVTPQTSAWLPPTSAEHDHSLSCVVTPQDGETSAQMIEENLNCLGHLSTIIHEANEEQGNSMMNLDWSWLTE
The conditions noted are these: at 0.1 µM.

The target in test [7] is T2, Inhibitor of nuclear factor kappa-B kinase subunit alpha (Homo sapiens). The conditions noted are these: at 1 µM.
Test [8] concerns the target T3, Inhibitor of nuclear factor kappa-B kinase subunit beta (Homo sapiens) (UniProt O14920).
T3 sequence (whole entry): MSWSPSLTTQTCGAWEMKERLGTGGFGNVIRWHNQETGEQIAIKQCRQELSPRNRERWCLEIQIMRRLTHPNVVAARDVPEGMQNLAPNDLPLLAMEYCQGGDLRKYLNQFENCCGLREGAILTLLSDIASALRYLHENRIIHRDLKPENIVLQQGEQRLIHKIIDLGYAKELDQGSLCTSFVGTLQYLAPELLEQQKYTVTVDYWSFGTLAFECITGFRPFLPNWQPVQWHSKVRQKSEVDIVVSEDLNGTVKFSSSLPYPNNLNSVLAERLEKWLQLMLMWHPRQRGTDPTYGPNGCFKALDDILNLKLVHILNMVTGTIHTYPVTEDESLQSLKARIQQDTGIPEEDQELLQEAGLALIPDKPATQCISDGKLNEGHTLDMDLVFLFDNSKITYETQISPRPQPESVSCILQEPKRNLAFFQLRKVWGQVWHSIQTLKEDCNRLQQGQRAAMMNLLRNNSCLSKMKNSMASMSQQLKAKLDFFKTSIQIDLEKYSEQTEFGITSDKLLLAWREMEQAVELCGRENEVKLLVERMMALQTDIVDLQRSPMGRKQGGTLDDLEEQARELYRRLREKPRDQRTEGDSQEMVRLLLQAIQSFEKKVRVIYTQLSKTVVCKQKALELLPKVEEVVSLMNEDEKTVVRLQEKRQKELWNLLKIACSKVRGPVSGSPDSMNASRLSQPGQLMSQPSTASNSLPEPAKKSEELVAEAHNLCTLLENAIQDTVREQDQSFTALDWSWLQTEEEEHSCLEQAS
Particulars: at 0.1 µM.

Test [9] deals with T3, Inhibitor of nuclear factor kappa-B kinase subunit beta (Homo sapiens). Particulars: at 1 µM.
The target in test [10] is T4, Inhibitor of nuclear factor kappa-B kinase subunit epsilon (Homo sapiens) (UniProt Q14164).
T4 sequence (whole entry): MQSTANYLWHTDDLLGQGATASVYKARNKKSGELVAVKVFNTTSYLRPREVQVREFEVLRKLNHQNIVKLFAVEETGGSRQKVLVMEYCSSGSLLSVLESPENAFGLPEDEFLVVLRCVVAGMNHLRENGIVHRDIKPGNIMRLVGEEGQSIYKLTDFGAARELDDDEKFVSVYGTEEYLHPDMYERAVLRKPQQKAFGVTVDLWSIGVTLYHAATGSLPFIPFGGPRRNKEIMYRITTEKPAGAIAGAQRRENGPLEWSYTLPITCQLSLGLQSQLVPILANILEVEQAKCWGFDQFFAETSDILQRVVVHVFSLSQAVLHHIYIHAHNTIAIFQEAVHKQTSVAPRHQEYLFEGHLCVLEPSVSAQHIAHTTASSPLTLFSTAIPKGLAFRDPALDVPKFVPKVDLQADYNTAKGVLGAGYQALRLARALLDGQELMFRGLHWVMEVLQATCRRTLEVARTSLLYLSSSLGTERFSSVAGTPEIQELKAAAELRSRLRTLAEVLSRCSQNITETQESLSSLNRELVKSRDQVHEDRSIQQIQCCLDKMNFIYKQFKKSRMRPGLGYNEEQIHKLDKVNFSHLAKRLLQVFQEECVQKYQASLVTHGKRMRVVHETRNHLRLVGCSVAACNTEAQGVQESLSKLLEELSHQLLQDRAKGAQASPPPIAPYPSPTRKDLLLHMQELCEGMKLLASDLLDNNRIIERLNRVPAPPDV
The conditions noted are these: at 0.1 µM.

Test [11] has as its target T4, Inhibitor of nuclear factor kappa-B kinase subunit epsilon (Homo sapiens). The conditions noted are these: at 1 µM.
Test [12] deals with T5, Serine/threonine-protein kinase Nek1 (Homo sapiens) (UniProt Q96PY6).
T5 sequence (whole entry): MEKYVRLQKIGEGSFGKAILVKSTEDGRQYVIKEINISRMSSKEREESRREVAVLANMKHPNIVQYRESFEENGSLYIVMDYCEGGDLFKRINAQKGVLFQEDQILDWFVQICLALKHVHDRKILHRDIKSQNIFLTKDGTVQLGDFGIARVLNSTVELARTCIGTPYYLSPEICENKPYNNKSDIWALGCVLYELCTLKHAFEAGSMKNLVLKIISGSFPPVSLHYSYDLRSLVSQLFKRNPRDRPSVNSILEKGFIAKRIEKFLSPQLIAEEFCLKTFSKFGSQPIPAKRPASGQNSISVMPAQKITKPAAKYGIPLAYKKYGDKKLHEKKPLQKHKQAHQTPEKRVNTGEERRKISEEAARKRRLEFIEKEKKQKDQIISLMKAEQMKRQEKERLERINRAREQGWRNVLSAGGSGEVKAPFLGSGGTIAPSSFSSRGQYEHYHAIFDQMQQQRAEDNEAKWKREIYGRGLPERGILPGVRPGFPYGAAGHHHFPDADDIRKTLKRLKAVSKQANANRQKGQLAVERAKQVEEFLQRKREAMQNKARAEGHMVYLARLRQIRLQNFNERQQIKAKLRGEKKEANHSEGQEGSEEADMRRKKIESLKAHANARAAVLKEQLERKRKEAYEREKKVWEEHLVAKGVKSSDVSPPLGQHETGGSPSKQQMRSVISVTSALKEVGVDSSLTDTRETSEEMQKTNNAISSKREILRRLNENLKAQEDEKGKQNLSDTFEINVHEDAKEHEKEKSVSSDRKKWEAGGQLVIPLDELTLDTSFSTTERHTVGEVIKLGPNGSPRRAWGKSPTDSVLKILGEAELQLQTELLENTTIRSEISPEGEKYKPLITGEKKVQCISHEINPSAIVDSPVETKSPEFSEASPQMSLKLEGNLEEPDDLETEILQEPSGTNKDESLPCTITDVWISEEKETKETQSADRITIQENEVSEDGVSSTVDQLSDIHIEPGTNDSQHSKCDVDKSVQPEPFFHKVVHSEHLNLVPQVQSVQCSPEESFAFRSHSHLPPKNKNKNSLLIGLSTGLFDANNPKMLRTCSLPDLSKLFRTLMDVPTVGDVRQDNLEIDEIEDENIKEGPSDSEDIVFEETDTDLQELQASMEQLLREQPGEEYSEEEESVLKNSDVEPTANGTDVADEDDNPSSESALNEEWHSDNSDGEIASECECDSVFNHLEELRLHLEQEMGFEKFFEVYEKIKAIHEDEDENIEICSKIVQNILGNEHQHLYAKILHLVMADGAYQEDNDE
Particulars: at 0.1 µM.

Test [13] addresses T5, Serine/threonine-protein kinase Nek1 (Homo sapiens). The conditions noted are these: at 1 µM.
In test [14] the target is T6, Serine/threonine-protein kinase Nek2 (Homo sapiens) (UniProt P51955).
T6 sequence (whole entry): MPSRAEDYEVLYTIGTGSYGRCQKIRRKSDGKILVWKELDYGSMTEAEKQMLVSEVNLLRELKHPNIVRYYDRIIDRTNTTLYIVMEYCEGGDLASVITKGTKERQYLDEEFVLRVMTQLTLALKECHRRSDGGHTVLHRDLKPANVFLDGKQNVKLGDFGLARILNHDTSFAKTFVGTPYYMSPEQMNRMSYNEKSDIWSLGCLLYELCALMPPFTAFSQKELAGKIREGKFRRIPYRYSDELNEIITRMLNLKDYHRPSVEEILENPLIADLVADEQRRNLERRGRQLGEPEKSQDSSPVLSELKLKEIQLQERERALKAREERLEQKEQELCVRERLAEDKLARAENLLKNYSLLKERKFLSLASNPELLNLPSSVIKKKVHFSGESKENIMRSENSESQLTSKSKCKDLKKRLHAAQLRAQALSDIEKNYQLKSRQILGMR
The conditions noted are these: at 0.1 µM.

Test [15] concerns the target T6, Serine/threonine-protein kinase Nek2 (Homo sapiens). The conditions noted are these: at 1 µM.
Test [16] concerns the target Serine/threonine-protein kinase Nek6 (Homo sapiens) (UniProt Q9HC98). The conditions noted are these: at 0.1 µM.
Test [17] shares this target. The conditions noted are these: at 1 µM.
Test [18] has as its target Serine/threonine-protein kinase Nek7 (Homo sapiens) (UniProt Q8TDX7). Particulars: at 0.1 µM.
Test [19] shares this target. The conditions noted are these: at 1 µM.
Test [20] deals with T7, Serine/threonine-protein kinase Nek9 (Homo sapiens) (UniProt Q8TD19).
T7 sequence (whole entry): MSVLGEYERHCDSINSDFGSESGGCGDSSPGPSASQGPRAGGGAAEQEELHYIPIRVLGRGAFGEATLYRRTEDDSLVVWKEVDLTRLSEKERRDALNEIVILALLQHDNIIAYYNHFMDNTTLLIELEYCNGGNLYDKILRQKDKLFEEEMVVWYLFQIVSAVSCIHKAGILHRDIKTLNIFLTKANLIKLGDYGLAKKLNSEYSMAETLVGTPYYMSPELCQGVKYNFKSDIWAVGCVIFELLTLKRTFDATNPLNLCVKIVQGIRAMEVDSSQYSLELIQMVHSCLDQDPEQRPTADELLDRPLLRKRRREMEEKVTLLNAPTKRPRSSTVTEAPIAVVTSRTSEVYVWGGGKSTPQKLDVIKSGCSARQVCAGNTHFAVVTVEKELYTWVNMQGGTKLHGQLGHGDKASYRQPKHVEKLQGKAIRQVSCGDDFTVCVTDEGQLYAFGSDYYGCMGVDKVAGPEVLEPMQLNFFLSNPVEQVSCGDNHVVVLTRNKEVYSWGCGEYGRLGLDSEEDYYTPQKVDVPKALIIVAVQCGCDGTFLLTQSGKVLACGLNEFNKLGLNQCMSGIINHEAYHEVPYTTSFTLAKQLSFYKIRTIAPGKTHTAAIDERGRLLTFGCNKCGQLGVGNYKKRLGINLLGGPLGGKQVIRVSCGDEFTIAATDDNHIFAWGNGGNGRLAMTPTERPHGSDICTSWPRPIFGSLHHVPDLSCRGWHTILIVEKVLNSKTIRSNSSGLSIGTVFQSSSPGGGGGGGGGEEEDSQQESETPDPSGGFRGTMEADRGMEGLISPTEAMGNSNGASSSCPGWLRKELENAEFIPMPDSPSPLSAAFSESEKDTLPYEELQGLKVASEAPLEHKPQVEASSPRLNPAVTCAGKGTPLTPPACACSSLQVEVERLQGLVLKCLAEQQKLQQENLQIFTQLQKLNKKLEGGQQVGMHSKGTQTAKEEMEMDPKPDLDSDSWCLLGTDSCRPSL
The conditions noted are these: at 0.1 µM.

Sequence of Serine/threonine-protein kinase Nek6 (Homo sapiens) (Q9HC98 whole entry): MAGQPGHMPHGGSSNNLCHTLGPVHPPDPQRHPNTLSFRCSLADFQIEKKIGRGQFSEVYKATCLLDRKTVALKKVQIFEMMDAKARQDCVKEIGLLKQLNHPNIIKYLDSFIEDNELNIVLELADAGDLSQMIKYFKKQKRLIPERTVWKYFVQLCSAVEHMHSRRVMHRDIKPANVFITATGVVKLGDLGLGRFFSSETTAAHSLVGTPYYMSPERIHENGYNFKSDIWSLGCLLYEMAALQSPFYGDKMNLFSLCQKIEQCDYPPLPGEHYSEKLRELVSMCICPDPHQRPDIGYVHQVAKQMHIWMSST
Sequence of Casein kinase II subunit alpha (Homo sapiens) (P68400 whole entry, looked up): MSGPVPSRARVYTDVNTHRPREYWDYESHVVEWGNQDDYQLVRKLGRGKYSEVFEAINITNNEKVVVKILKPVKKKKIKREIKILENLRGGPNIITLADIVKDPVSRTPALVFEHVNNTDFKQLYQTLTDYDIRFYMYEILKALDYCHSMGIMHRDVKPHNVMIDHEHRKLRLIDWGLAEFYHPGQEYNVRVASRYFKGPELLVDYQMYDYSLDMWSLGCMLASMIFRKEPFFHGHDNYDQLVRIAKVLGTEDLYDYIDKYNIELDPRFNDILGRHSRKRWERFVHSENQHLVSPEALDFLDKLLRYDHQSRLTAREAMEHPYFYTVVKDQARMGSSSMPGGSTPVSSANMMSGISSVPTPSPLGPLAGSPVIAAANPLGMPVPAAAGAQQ
Sequence of Serine/threonine-protein kinase Nek7 (Homo sapiens) (Q8TDX7 whole entry, looked up): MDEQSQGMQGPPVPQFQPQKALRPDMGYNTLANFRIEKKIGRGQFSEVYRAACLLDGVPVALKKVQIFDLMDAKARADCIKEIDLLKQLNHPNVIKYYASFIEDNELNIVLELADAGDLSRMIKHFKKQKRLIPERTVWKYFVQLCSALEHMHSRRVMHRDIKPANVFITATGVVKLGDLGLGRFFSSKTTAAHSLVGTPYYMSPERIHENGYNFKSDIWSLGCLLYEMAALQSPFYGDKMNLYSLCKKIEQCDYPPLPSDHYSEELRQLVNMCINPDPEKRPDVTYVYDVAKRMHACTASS
Sequence of Sphingosine kinase 1 (Homo sapiens) (Q9NYA1 whole entry): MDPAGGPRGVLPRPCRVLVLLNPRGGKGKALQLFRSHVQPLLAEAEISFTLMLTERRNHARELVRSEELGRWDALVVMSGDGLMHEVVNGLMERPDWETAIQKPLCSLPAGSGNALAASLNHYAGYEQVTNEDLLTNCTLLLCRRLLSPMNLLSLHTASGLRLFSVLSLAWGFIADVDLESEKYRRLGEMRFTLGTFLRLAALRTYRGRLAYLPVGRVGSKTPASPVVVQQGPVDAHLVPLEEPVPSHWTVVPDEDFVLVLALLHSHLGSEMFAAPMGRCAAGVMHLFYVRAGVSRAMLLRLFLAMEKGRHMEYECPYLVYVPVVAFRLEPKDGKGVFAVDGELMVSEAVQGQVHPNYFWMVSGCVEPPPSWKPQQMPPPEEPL

Take `CN(C)CCNC(=O)Nc1ccc(N(C)c2ccnc(Nc3ccc(CS(C)(=O)=O)cc3)n2)cc1`: the inhibition (usually the change of the read-out against control, counted positive when it falls) in test [1] was -1.23%; in test [2] it was -0.06%; in test [3] it was 2.33%; in test [4], 2.94%; in test [5] it was 0.31%; in test [6], 2.05%. In addition, the inhibition in [7] worked out at 0.39%; in test [8], 7.67%; in test [9] it was 1.94%; in test [10], 3.33%; in test [11], 6.21%; in test [12] it was 0.66%. The inhibition in test [13] was 2.81%; in [14] it was 5.18%; in [15], -2.7%; in test [16] it was 3.4%; in test [17] it was 3.93%; in test [18], 3.07%. Besides, the inhibition in test [19] worked out at 2.78%; in test [20], 0.16%.
